In PubChem BioAssay AID1159580 (chemical genetic matrix, 2015):
In all, about 5,500 compounds went through this assay and about 2,000 (36%) were called active. Inconclusive results (about 18%) are left out. No stated cut-off is given here; in the data, active means normalized growth mostly below about 0.91 (no sharp cut-off); inconclusive means no clear call, values can overlap the other calls; inactive means mostly above about 0.92. The list shows a part of the results.

Assay: chemical genetic growth profiling, strain panel (AID 1159580);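 further: tested at 20 µM; growth read once vehicle control cultures reached saturation at 30 °C; 1 = growth at the plate median or of vehicle wells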
Details: S. cerevisiae deletion strains, growth OD
[1] = locus YDL101C, strain DUN1, stronger effect = lower value
[2] = locus YHR030C, strain SLT2, stronger effect = lower value

Measured: normalized growth

O=C(N/N=C\c1cccs1)c1ccccc1CO
inactive: locus YAL013W, strain DEP1, stronger effect = lower value 0.998 | locus YBR229C, strain ROT2, stronger effect = lower value 1.01 | [1] 0.997 | locus YDL134C, strain PPH21, stronger effect = lower value 1 | locus YDR150W, strain NUM1, stronger effect = lower value 1 | locus YEL061C, strain CIN8, stronger effect = lower value 0.994 | locus YGR078C, strain PAC10, stronger effect = lower value 0.994 | locus YGR229C, strain SMI1, stronger effect = lower value 1 | [2] 1 | locus YHR087W, strain rtc3, stronger effect = lower value 1 | locus YJL187C, strain SWE1, stronger effect = lower value 0.989 | locus YJR043C, strain POL32, stronger effect = lower value 0.999 | locus YJR075W, strain HOC1, stronger effect = lower value 0.995 | locus YLR039C, strain RIC1, stronger effect = lower value 0.999 | locus YLR058C, strain SHM2 (second series), stronger effect = lower value 1.01 | locus YLR085C, strain ARP6, stronger effect = lower value 0.996 | locus YLR262C, strain YPT6, stronger effect = lower value 1.04 | locus YML094W, strain GIM5, stronger effect = lower value 0.986 | locus YMR219W, strain ESC1, stronger effect = lower value 1 | locus YMR263W, strain SAP30, stronger effect = lower value 0.997 | locus YMR307W, strain GAS1, stronger effect = lower value 1 | locus YNL128W, strain TEP1, stronger effect = lower value 1.01 | locus YNL153C, strain GIM3, stronger effect = lower value 0.99 | locus YNL298W, strain CLA4 (second series), stronger effect = lower value 1 | locus YNL322C, strain KRE1, stronger effect = lower value 0.996 | locus YNR030W, strain Alg12, stronger effect = lower value 1.01 | locus YOL006C, strain TOP1, stronger effect = lower value 0.994 | locus YPL055C, strain LGE1, stronger effect = lower value 1.01 | locus YPL241C, strain CIN2, stronger effect = lower value 0.992 | locus YPR135W, strain CTF4, stronger effect = lower value 1.04

O=[N+]([O-])c1ccccc1CS(=O)(=O)c1nc2ccccc2s1
inactive: locus YDL214C, strain PRR2, stronger effect = lower value 0.884 | locus YDR477W, strain SNF1, stronger effect = lower value 0.728 | locus YER123W, strain YCK3, stronger effect = lower value 0.821 | locus YER133W, strain GLC7, stronger effect = lower value 0.773 | locus YFR003C, strain YPI1, stronger effect = lower value 0.904 | locus YFR019W, strain FAB1, stronger effect = lower value 0.933 | locus YGR040W, strain KSS1, stronger effect = lower value 0.791 | locus YGR052W, strain FMP48, stronger effect = lower value 0.835 | locus YGR092W, strain DBF2, stronger effect = lower value 0.537 | locus YHR079C, strain IRE1, stronger effect = lower value 0.946 | locus YHR082C, strain KSP1, stronger effect = lower value 0.949 | locus YHR205W, strain SCH9, stronger effect = lower value 0.933 | locus YIL147C, strain SLN1, stronger effect = lower value 0.894 | locus YJL095W, strain BCK1, stronger effect = lower value 0.616 | locus YJL128C, strain PBS2, stronger effect = lower value 0.953 | locus YJL157C, strain FAR1, stronger effect = lower value 0.867 | locus YJR066W, strain TOR1 (second series), stronger effect = lower value 0.832 | locus YJR066W, strain TOR1, stronger effect = lower value 0.753 | locus YKL067W, strain YNK1, stronger effect = lower value 0.921 | locus YKL101W, strain HSL1, stronger effect = lower value 0.902 | locus YLR113W, strain HOG1, stronger effect = lower value 0.887 | locus YLR133W, strain CKI1, stronger effect = lower value 0.916 | locus YML070W, strain DAK1, stronger effect = lower value 0.881 | locus YMR001C, strain CDC5, stronger effect = lower value 0.891 | locus YMR205C, strain PFK2 (second series), stronger effect = lower value 0.91 | locus YNL020C, strain ARK1, stronger effect = lower value 0.918 | locus YNL183C, strain NPR1, stronger effect = lower value 0.871 | locus YNL307C, strain MCK1 (second series), stronger effect = lower value 0.655 | locus YOL136C, strain PFK27, stronger effect = lower value 0.843 | locus YOR061W, strain CKA2, stronger effect = lower value 0.908 | locus YOR119C, strain RIO1, stronger effect = lower value 0.734 | locus YOR231W, strain MKK1, stronger effect = lower value 0.91 | locus YPL031C, strain PHO85, stronger effect = lower value 0.704 | locus YPL153C, strain RAD53, stronger effect = lower value 0.764 | locus YPL204W, strain HRR25, stronger effect = lower value 0.678 | locus YPL256C, strain CLN2, stronger effect = lower value 1.08 | locus YPR106W, strain ISR1, stronger effect = lower value 0.966 | locus YPR111W, strain DBF20, stronger effect = lower value 0.952 | strain NNK1, stronger effect = lower value 0.93
active: locus YAR019C, strain CDC15, stronger effect = lower value 0.862 | locus YBL105C, strain PKC1, stronger effect = lower value 0.895 | locus YBR135W, strain CKS1, stronger effect = lower value 0.89 | locus YBR136W, strain MEC1, stronger effect = lower value 0.883 | locus YBR160W, strain CDC28, stronger effect = lower value 0.886 | locus YDL017W, strain CDC7, stronger effect = lower value 0.894 | locus YDL028C, strain MPS1, stronger effect = lower value 0.892 | [1] 0.889 | locus YDL108W, strain KIN28, stronger effect = lower value 0.889 | locus YDL132W, strain cdc53, stronger effect = lower value 0.828 | locus YDR052C, strain DBF4, stronger effect = lower value 0.87 | locus YDR054C, strain cdc34, stronger effect = lower value 0.855 | locus YDR226W, strain ADK1, stronger effect = lower value 0.878 | locus YFL009W, strain cdc4, stronger effect = lower value 0.855 | locus YFL029C, strain CAK1, stronger effect = lower value 0.849 | locus YFR028C, strain CDC14, stronger effect = lower value 0.863 | [2] 0.671 | locus YJR016C, strain ILV3, stronger effect = lower value 0.871 | locus YKL048C, strain ELM1, stronger effect = lower value 0.755 | locus YKL193C, strain SDS22, stronger effect = lower value 0.864 | locus YKL203C, strain TOR2, stronger effect = lower value 0.711 | locus YLR403W, strain SFP1, stronger effect = lower value 0.503 | locus YMR277W, strain FCP1, stronger effect = lower value 0.852 | locus YNL006W, strain LST8, stronger effect = lower value 0.894 | locus YNL161W, strain CBK1, stronger effect = lower value 0.885 | locus YNL207W, strain RIO2, stronger effect = lower value 0.852 | locus YNL222W, strain SSU72, stronger effect = lower value 0.886 | locus YOL078W, strain AVO1, stronger effect = lower value 0.834 | locus YOR329C, strain SCD5, stronger effect = lower value 0.896 | locus YPL209C, strain IPL1, stronger effect = lower value 0.882 | locus YPR025C, strain CCL1, stronger effect = lower value 0.892 | strain TSCII, stronger effect = lower value 0.848
